Assay results from PubChem BioAssay (EPA / NIEHS).
Activity calls are given as the source filed them. How the source made its calls: active means hit-call score of the fitted dose curve at least 0.9, where 1 is the maximum; inactive means score below 0.9.

What was measured:
Details in all cases: mRNA level, 48 h; actives raise or lower the signal
[1] = read-out: Interleukin 6 (IL6), IL6 (gene 3569); assay: LTEA_HepaRG_IL6: Life Technologies and Expression Analysis (LTEA) Assay for Interleukin 6 (IL6) using HepaRG (AID 2283509)
Outline: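 HepaRG, ~100,000 cells/well, 48 h pre-culture; serum-free induction medium; cmpd 8-pt half-log from 100 uM, 0.5% DMSO, duplicate, 48 h. Lysis in RLT, TaqMan qRT-PCR; gain or loss vs DMSO.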

[2] = read-out: Potassium channel subfamily K member 1 (KCNK1), KCNK1 (gene 3775); assay: LTEA_HepaRG_KCNK1: Life Technologies and Expression Analysis (LTEA) Assay for Potassium channel subfamily K member 1 (KCNK1) using HepaRG (AID 2283511)
Outline: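 Gain or loss of KCNK1 mRNA is the read-out, quantified by qRT-PCR against three housekeeping genes after 48 h chemical treatment of human HepaRG liver cells. Concentrations ran from 100 uM downward in half-log steps, vehicle 0.5% DMSO.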

[3] = read-out: Keratin 19 (KRT19), KRT19 (gene 3880); assay: LTEA_HepaRG_KRT19: Life Technologies and Expression Analysis (LTEA) Assay for Keratin 19 (KRT19) using HepaRG (AID 2283512)
Outline: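 Readout is qRT-PCR of KRT19 mRNA, normalized to ACTB, GAPDH and POLR2A, from HepaRG cells treated 48 h with eight-point half-log dilutions topping at 100 uM. Activity in either direction is scored relative to 0.5% DMSO vehicle.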

[4] = read-out: JUN Transcription Factor, JUN (gene 3725); assay: LTEA_HepaRG_JUN: Life Technologies and Expression Analysis (LTEA) Assay for JUN Transcription Factor using HepaRG (AID 2283513)
Outline: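 Differentiated HepaRG cells were exposed to chemicals for 48 h in serum-free induction medium, 8 concentrations from 100 uM in half-log steps, 0.5% DMSO vehicle, in duplicate. JUN mRNA was quantified by TaqMan qRT-PCR, normalized to ACTB, GAPDH, POLR2A.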

[5] = read-out: Lipase C (LIPC), LIPC (gene 3990); assay: LTEA_HepaRG_LIPC: Life Technologies and Expression Analysis (LTEA) Assay for Lipase C (LIPC) using HepaRG (AID 2283514)
Outline: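 Read-out is LIPC transcript level by TaqMan qRT-PCR, normalized to three housekeeping genes, after 48 h chemical treatment of human HepaRG liver cells. Curves span eight concentrations topping at 100 uM; activity in either direction scored relative to 0.5% DMSO.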

[6] = read-out: Lipoprotein lipase (LPL), LPL (gene 4023); assay: LTEA_HepaRG_LPL: Life Technologies and Expression Analysis (LTEA) Assay for Lipoprotein lipase (LPL) using HepaRG (AID 2283515)
Outline: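 Read-out is LPL transcript level by qRT-PCR, normalized to three housekeeping genes and fitted bidirectionally against the DMSO control. Human HepaRG cells received chemicals for 48 h at up to 100 uM.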

[7] = read-out: MicroRNA 122 (MIR122), gene 406906; assay: LTEA_HepaRG_MIR122: Life Technologies and Expression Analysis (LTEA) Assay for MicroRNA 122 (MIR122) using HepaRG (AID 2283516); further: the transcript read is the microRNA miR-122
Outline: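 Differentiated human HepaRG cells were exposed 48 h in serum-free induction medium to eight half-log concentrations (top 100 uM, 0.5% DMSO). Transcript level was measured by TaqMan qRT-PCR, normalized to ACTB, GAPDH and POLR2A, and fitted bidirectionally versus DMSO.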

[8] = read-out: matrix metalloproteinase-10 (MMP10), MMP10 (gene 4319); assay: LTEA_HepaRG_MMP10: Life Technologies and Expression Analysis (LTEA) Assay for matrix metalloproteinase-10 (MMP10) using HepaRG (AID 2283517)
Outline: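 Gain or loss of MMP10 mRNA is fitted relative to the 0.5% DMSO vehicle. The human hepatic line HepaRG receives a 48-hour serum-free exposure, in duplicate, with a maximum concentration of 100 uM.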

MYC, MYC (gene 4609) = assay: LTEA_HepaRG_MYC: Life Technologies and Expression Analysis (LTEA) Assay for MYC using HepaRG (AID 2283518)
Outline: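 Expression changes were scored by TaqMan qRT-PCR with ACTB, GAPDH and POLR2A normalization. Cultures in serum-free induction medium received duplicate 8-point concentration series, highest 100 uM, for 48 h; DMSO (0.5%) served as baseline.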

[9] = read-out: matrix metalloproteinase-3 (MMP3), MMP3 (gene 4314); assay: LTEA_HepaRG_MMP3: Life Technologies and Expression Analysis (LTEA) Assay for matrix metalloproteinase-3 (MMP3) using HepaRG (AID 2283519)
Outline: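 HepaRG, human; 48 h dosing, 8 conc. (max 100 uM, half-log), duplicate, 0.5% DMSO. Readout: MMP3 transcript by Fluidigm TaqMan qRT-PCR, ACTB/GAPDH/POLR2A-normalised. Gain or loss fitted vs DMSO.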

[10] = read-out: Paternally Expressed 10 (PEG10), PEG10 (gene 23089); assay: LTEA_HepaRG_PEG10: Life Technologies and Expression Analysis (LTEA) Assay for Paternally Expressed 10 (PEG10) using HepaRG (AID 2283520)
Outline: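 Differentiated HepaRG cells, plated 48 h then switched to serum-free induction medium, were exposed in duplicate for 48 h to eight half-log concentrations topping at 100 uM in 0.5% DMSO. PEG10 mRNA was quantified by TaqMan qRT-PCR, normalised to ACTB, GAPDH and POLR2A.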

[11] = read-out: Nuclear factor NF-kappa-B p105 subunit (Homo sapiens) (UniProt P19838); assay: LTEA_HepaRG_NFKB1: Life Technologies and Expression Analysis (LTEA) Assay for Nuclear Factor Kappa B Subunit 1 (NFKB1) using HepaRG (AID 2283521)
Outline: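 Differentiated human HepaRG cells in serum-free induction medium with 0.5% DMSO were exposed for 48 h to eight half-log concentrations, top 100 uM, in duplicate. NFKB1 mRNA measured by Fluidigm TaqMan qRT-PCR, normalised to ACTB, GAPDH and POLR2A; bidirectional fit versus DMSO.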

[12] = read-out: Protein phosphatase 2A (PPP2R4), PTPA (gene 5524); assay: LTEA_HepaRG_PPP2R4: Life Technologies and Expression Analysis (LTEA) Assay for Protein phosphatase 2A (PPP2R4) using HepaRG (AID 2283522)
Outline: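 Differentiated HepaRG cells in serum-free induction medium were exposed in duplicate for 48 h to eight concentrations, top 100 uM with half-log dilutions, in 0.5% DMSO. PPP2R4 mRNA was quantified by TaqMan qRT-PCR, normalized to ACTB, GAPDH and POLR2A.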

[13] = read-out: Phosphatase and tensin (PTEN), PTEN (gene 5728); assay: LTEA_HepaRG_PTEN: Life Technologies and Expression Analysis (LTEA) Assay for Phosphatase and tensin (PTEN) using HepaRG (AID 2283523)
Outline: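 Read-out is PTEN transcript level by multiplexed TaqMan qRT-PCR after 48 h chemical treatment of human HepaRG cultures in serum-free induction medium. Concentrations spanned 100 uM downward in half-log steps, 0.5% DMSO throughout; activity fitted in both directions against vehicle.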

[14] = read-out: solute carrier (SLC22A1), SLC22A1 (gene 6580); assay: LTEA_HepaRG_SLC22A1: Life Technologies and Expression Analysis (LTEA) Assay for solute carrier (SLC22A1) using HepaRG (AID 2283524)
Outline: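 HepaRG (human liver line), 48 h dosing in serum-free induction medium; 8 conc., half-log down from 100 uM, 0.5% DMSO vehicle, duplicates. Endpoint: SLC22A1 mRNA, qRT-PCR, housekeeping-normalized; gain/loss fit vs DMSO.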

[15] = read-out: Pyruvate Dehydrogenase Kinase 4 (PDK4), PDK4 (gene 5166); assay: LTEA_HepaRG_PDK4: Life Technologies and Expression Analysis (LTEA) Assay for Pyruvate Dehydrogenase Kinase 4 (PDK4) using HepaRG (AID 2283525)
Outline: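 In this multiplexed human HepaRG expression assay, cells are treated 48 h with test chemicals across an eight-point range starting at 100 uM. PDK4 mRNA changes, normalized to ACTB/GAPDH/POLR2A, are fitted in both directions relative to vehicle.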

[16] = read-out: NAD(P)H dehydrogenase [quinone] 1 (NQO1), NQO1 (gene 1728); assay: LTEA_HepaRG_NQO1: Life Technologies and Expression Analysis (LTEA) Assay for NAD(P)H dehydrogenase [quinone] 1 (NQO1) using HepaRG (AID 2283526)
Outline: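 Differentiated HepaRG cells, plated 48 h and then switched to serum-free induction medium, were exposed in duplicate for 48 h to 8-point half-log concentrations up to 100 uM in 0.5% DMSO. mRNA measured by qRT-PCR, normalized to ACTB, GAPDH, POLR2A; bidirectional fit versus DMSO.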

[17] = read-out: Nuclear factor erythroid 2-related factor 2 (Homo sapiens) (UniProt Q16236); assay: LTEA_HepaRG_NFE2L2: Life Technologies and Expression Analysis (LTEA) Assay for Nuclear factor erythroid 2-related factor 2 (NFE2L2) Transcription Factor using HepaRG (AID 2283527);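 further: TaqMan qRT-PCR transcript level normalised to ACTB GAPDH and POLR2A housekeeping genes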
Outline: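 Transcript level of NFE2L2 is the read-out, measured by microfluidic TaqMan qRT-PCR and normalized to three housekeeping genes. Human HepaRG cultures received test chemical for 48 h at up to 100 uM in half-log steps. Gain or loss of signal is fitted relative to 0.5% DMSO.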

[18] = read-out: succinate dehydrogenase complex iron sulfur subunit B (SDHB), SDHB (gene 6390); assay: LTEA_HepaRG_SDHB: Life Technologies and Expression Analysis (LTEA) Assay for succinate dehydrogenase complex iron sulfur subunit B (SDHB) using HepaRG (AID 2283528)
Outline: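 HepaRG cells (~100,000/well, plated 48 h) exposed in duplicate for 48 h in serum-free induction medium to 8-point half-log series from 100 uM in 0.5% DMSO; mRNA by qRT-PCR normalised to ACTB, GAPDH, POLR2A; bidirectional fit versus DMSO.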

[19] = read-out: Interleukin 6 Receptor (IL6R), IL6R (gene 3570); assay: LTEA_HepaRG_IL6R: Life Technologies and Expression Analysis (LTEA) Assay for Interleukin 6 Receptor (IL6R) using HepaRG (AID 2283510)
Outline: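 Differentiated human HepaRG cells, plated 48 h then switched to serum-free induction medium, were dosed in duplicate for 48 h at eight half-log concentrations up to 100 uM in 0.5% DMSO. IL6R mRNA quantified by qRT-PCR, normalized to ACTB/GAPDH/POLR2A; bidirectional fit versus DMSO.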

Measured: AC50

Sequence of Nuclear factor NF-kappa-B p105 subunit (Homo sapiens) (P19838 whole entry, looked up): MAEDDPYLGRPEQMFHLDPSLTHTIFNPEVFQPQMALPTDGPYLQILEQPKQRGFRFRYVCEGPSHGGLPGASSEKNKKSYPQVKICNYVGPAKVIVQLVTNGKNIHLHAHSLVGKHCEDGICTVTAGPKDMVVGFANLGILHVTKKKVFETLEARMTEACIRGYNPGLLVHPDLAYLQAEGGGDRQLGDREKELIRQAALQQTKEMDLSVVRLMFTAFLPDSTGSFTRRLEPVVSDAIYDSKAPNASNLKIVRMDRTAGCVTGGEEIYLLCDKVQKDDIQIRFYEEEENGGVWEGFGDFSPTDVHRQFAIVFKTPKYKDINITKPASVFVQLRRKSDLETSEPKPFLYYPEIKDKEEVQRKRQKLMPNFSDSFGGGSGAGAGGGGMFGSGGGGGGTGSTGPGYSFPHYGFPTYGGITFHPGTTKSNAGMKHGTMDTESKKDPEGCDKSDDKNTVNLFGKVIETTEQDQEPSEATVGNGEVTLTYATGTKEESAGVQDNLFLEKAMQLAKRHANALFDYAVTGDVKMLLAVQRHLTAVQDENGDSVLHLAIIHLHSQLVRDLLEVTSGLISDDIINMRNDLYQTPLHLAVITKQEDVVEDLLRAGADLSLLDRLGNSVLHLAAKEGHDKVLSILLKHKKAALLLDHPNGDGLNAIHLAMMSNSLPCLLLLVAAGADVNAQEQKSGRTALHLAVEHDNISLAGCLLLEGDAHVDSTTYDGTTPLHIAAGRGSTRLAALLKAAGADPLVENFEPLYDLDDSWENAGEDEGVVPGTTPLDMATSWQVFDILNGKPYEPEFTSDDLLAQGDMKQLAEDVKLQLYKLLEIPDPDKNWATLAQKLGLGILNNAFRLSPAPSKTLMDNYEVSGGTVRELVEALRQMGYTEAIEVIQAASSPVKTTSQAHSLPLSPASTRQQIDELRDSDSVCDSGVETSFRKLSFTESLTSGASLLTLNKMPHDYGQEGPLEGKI
Sequence of Nuclear factor erythroid 2-related factor 2 (Homo sapiens) (Q16236 whole entry, looked up): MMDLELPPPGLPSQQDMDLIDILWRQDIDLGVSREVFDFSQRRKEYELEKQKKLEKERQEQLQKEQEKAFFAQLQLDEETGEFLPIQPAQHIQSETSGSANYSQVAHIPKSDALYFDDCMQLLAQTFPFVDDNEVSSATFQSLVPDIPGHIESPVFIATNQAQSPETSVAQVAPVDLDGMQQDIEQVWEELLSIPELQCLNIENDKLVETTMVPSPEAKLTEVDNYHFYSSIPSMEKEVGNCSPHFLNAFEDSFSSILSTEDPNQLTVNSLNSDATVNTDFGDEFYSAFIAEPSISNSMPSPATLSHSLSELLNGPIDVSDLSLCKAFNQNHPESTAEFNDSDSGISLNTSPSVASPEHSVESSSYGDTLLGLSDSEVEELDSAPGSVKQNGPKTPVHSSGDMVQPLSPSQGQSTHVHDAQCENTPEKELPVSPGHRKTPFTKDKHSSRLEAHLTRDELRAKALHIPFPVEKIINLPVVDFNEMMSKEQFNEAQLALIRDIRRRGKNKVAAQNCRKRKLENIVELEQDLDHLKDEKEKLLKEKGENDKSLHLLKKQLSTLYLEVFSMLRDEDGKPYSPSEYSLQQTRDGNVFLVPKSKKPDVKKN

COCCOCCOCCOC
not listed: [19]
inactive: all other assays above

CC(=O)OC[C@H]1O[C@@](COC(C)=O)(O[C@H]2O[C@H](COC(C)=O)[C@@H](OC(C)=O)[C@H](OC(C)=O)[C@H]2OC(C)=O)[C@@H](OC(C)=O)[C@@H]1OC(C)=O
not listed: [11]
inactive: all other assays above

CC1(C)C(=O)N(Br)C(=O)N1Br
not listed: [11]
inactive: all other assays above

CNCc1ccc(NC(=O)c2c[nH]c3c2C(=O)CCC3)cc1
not listed: [11]
inactive: all other assays above

CCCN(C1CCN(C(=O)C2CCNCC2)CC1)[C@@H]1CCc2ccc(OC)cc2C1
active: [1] 84.2 µM | [3] 13.6 µM | [5] 69.6 µM | [7] 80 µM | MYC, MYC (gene 4609) 89.5 µM | [10] 60.2 µM | [11] 0.304 µM | [14] 83 µM
not listed: [19]
inactive: all other assays above

CN(C)c1ccc(Cc2ccc(N(C)C)cc2)cc1
active: [3] 40.8 µM | [5] 80.1 µM | [7] 50 µM | [9] 50 µM | [10] 37.3 µM
not listed: [11]
inactive: all other assays above

CCOC(=O)COc1ccc2c(c1)CC(NCC(O)c1cccc(Cl)c1)CC2 (stereo unspecified)
active: [3] 2.77 µM | [5] 45.8 µM
not listed: [11]
inactive: all other assays above

CCn1nc(Cc2ccccc2)cc1C1CCN(C[C@H]2C[C@H](N(C)[C@@H](C(=O)O)C(C)C)C[C@@H]2c2cccc(F)c2)CC1
active: [3] 34.9 µM | [6] 50 µM | [14] 12.4 µM
not listed: [11]
inactive: all other assays above

CC[C@H]1CC[C@H](NCc2cc3c(cc2OC)[C@H]2C[C@H]2C(=O)N3C)[C@H](c2ccccc2)N1
active: [6] 50 µM
not listed: [19]
inactive: all other assays above

CC[C@H](C)C(=O)O[C@H]1C[C@@H](C)C=C2C=C[C@H](C)[C@H](CC[C@@H]3C[C@@H](O)CC(=O)O3)[C@H]21
active: [15] 16.9 µM
not listed: [2] | [11]
inactive: all other assays above

COC(=O)c1ccccc1O
not listed: [11]
inactive: all other assays above

C[C@](N)(Cc1ccc(O)c(O)c1)C(=O)O
not listed: [19]
inactive: all other assays above

Cn1cnc([N+](=O)[O-])c1Sc1ncnc2nc[nH]c12
active: [2] 4.15 µM | [3] 5.94 µM | [5] 17.7 µM | [7] 4.54 µM | MYC, MYC (gene 4609) 6.38 µM | [9] 1.9 µM | [10] 1.66 µM | [14] 16.1 µM | [15] 6.61 µM
not listed: [19]
inactive: all other assays above
